GALK inhibitor = galactokinase (human) inhibition; Purified GALK, Kinase-Glo residual ATP luminescence; Potency, µM (titrated, usually from 57.5 µM), for inactives: top-dose activity change, negative = inhibition, usual class: inhibitors; hit rate 0.007% among 270,000; note: potency is the fitted concentration of half-maximal effect
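Kinase-Glo Plus luminescence measured ATP left after a 1 h room-temperature reaction. The reaction used 5 nM GALK, 100 uM galactose and 35 uM ATP at pH 8.0 (20 mM HEPES, 5 mM MgCl2, 60 mM NaCl, 1 mM DTT, 0.01% BSA).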
PI4K2A block = blocks human PI4K2A kinase activity; Q9BTU6; purified PI4K2A, ADP-Glo luminescence, 1 h; hits give low values; activity change, negative = inhibition, % at 76.9 µM; hit rate 0.13% among 420,000; in the data active = activity change below about -50%; inconclusive = mostly about -30% to -49%;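 note: -100% = wells without enzyme as full effect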
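In this quantitative HTS, ADP production by PI4K2A was quantified luminescently after 1 h at ambient temperature; 100 microM adenosine served as plate-quality control.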
Giardia killer = Giardia lamblia killing. Giardia lamblia trophozoite viability. activity change, % at 7.66 µM, hits read low. hit rate 0.15% among 340,000. AID 540267; in the data active = activity change below about -80%; inconclusive = between about -30% and that limit;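 note: parasites exposed to compound for two days anaerobically before the ATP read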
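Media and compound were dispensed first, then trophozoites at 100 cells/well; plates sat 48 hrs at 37 deg C without oxygen before ATP luminescence reagent was added and read after 15-30 min at room temperature.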
rTrxR1 inhibitor = blocks rat thioredoxin reductase 1; hit rate 1% among 390,000; recombinant rTrxR1, NADPH fluorescence consumption, selenite substrate; O89049; Potency, µM (doses to about 114 µM), for the others: at the highest dose activity change, negative = inhibition, most hits filed as inhibitors; note: potency is the fitted concentration of half-maximal effect; nearly all actives have a fitted effect of over 65% in size
Target sequence (O89049 whole entry, looked up): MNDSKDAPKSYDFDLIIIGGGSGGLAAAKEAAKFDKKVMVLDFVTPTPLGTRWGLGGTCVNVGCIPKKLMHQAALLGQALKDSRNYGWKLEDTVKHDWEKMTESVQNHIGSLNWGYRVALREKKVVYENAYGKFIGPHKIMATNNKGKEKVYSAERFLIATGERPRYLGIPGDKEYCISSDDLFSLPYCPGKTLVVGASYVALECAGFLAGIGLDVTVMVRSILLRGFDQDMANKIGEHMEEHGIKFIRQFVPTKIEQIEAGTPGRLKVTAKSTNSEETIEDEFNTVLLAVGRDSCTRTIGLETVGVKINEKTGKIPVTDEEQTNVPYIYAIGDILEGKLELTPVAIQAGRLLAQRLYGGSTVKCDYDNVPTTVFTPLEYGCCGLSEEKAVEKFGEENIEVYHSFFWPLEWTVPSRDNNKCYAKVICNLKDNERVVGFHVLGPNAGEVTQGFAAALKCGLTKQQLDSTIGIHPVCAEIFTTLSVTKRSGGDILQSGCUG
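Rat TrxR1 (90 nM in the dispensed reagent) was pre-reduced with 400 uM NADPH for 5 min at room temperature, then incubated with compound for 15 min. After 400 uM selenite was added, NADPH fluorescence (Ex 340/Em 450 nm) was followed for 8 min.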
TrxR1 substrate = substrates of rat thioredoxin reductase 1. O89049. purified TrxR1 substrate turnover, NADPH consumption readout. Potency, µM (titrated, usually from 114 µM), for the others: at the highest dose activity change, negative = substrate turnover. hit rate 0.01% among 390,000. AID 588456; note: potency is the fitted concentration of half-maximal effect; nearly all actives have a fitted effect of over 50% in size
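Rat TrxR1, dispensed at 90 nM, was prereduced with 400 uM NADPH (final) for 5 min at ~22 deg C, then incubated with compound 15 min before 400 uM selenite. A first-read NADPH fluorescence drop versus no-compound background flagged substrates.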
Coupling enz = counter-screen for Giardia aldolase inhibitors: coupling enzyme system; activity change, negative = inhibition, % at 58.2 µM, hits read low; coupling enzyme system counterscreen, AmpLite Red fluorescence; hit rate 0.67% among 290,000; in the data active = activity change below about -30%
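Counterscreen lacking aldolase: glyceraldehyde-3-phosphate coupling-enzyme reagent preincubated 10 min at RT with compound (at 57.5 uM final), then substrate/coupling system with AmpLite Red added; fluorescence read at 525/598 nm after 20 min RT.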
* hit, by the source's call; ? = inconclusive; . = no result given; [ ] = dose if it differs, or a comment. The list is not random: actives were taken first. Their share in the collection is about 1.5%. Unless noted, calls come from the whole dose curve; as a rule, active = well fitted curve in the direction sought with a large enough effect; inconclusive = small, poorly fitted or top-dose-only effect, or another doubt; inactive = no such curve, though single readings can be large; an effect the other way counts as inactive or inconclusive. Unless noted, % is set by controls: 0 for no effect and ±100 for the full control effect.

SMILES	GALK inhibitor	PI4K2A block	Giardia killer	rTrxR1 inhibitor	TrxR1 substrate	Coupling enz
Cc1cccc(C(=O)Nc2cccc3cccnc23)c1	-2%	-4	4	-2%	0%	-4
C=C1[C@@H](O)[C@H](CC(C)C)N(Cc2ccccc2Br)S1(=O)=O	.	-2	?	5µM*	-3%[57.1 µM]	.
COc1cc2c(cc1OC)CN(C(=O)c1ccc([N+](=O)[O-])o1)CC2	-5%	-1	?	-54%	9%[11.4 µM]	-1
CC(C)c1ccc(NCCC(=O)c2ccc(Br)cc2)cc1	-1%	2	-17	56µM*	-7%	1
COc1ccccc1CNC(=O)CSc1nc(=O)[nH]c2c1CCC2	.	4	.	15%[57.1 µM]	6%[57.1 µM]	.
O=C(CN(CCc1ccccc1)C(=O)Cn1nnc(-c2cccs2)n1)NCc1ccco1	-5%	-2	-14	50µM*	-9%	-5
COc1ccccc1NC(=O)c1c(NCc2sccc2C)sc2c1CCCCC2	.	-10	.	?	4%[57.1 µM]	.
CCOc1ccc(OCc2cccc(C(=O)O)c2)cc1	1%	-58*	?	-6%[57.1 µM]	2%[57.1 µM]	21
O=C(Nc1nc(-c2ccco2)c(-c2ccco2)s1)C1CC(=O)N(c2ccc3c(c2)OCCO3)C1 (centres undefined)	0%	-56*	-6	?	0%	-10
O=C1CCCC2=C1C(c1ccc(O)c(O)c1)Nc1ccc3ccccc3c12 (centres undefined)	.	2	-5	?	11%	.
Cc1ccc(CN2CCCCC(NC(=O)c3ccc(C)cc3)C2=O)cc1 (centres undefined)	.	-2	.	.	.	.
COc1cc2c(cc1OC)C(c1ccccc1)N(C(=O)CCl)CC2 (centres undefined)	-6%	13	-3	4.5µM*	3%	3
COC(=O)c1c(N2C(=O)CC(Sc3ccccc3C(=O)O)C2=O)sc2c1CCCC2 (centres undefined)	6%	6	-5	79µM*	3%	18
O=C(O)C(C(=O)/C=C/c1ccco1)=C1SCCS1	-1%	-12	-3	25µM*	-11%	3
CCCC(=O)Nc1cc(OC)c(NC(=O)NC2CCCCC2)cc1OC	6%	3	1	13%	1%	-45*
Cc1c(Cl)cc(-n2cnnn2)cc1[N+](=O)[O-]	0%	9	-8	2%[57.1 µM]	1%	0
CS(=O)(=O)n1nc(-c2ccco2)nc1NCc1ccccc1Cl	.	-2	.	-15%	-6%	.
CCC[C@H]1[C@@H](OC(=O)NCc2cccs2)CC[C@@]23CCCN2C(=O)CCC[C@@H]13	.	-8	.	.	.	.
C/C(=N/NC(=O)c1ccncc1)C(=O)O	.	-1	.	.	.	.
O=C(C[n+]1ccccc1Cl)c1ccc(F)cc1	.	.	.	5%	3%	.
[O-][n+]1cccc2cccc(O)c21	.	0	13	7%[57.1 µM]	6%[57.1 µM]	.
Cc1cccc(NS(=O)(=O)c2ccc3c(c2)[C@H]2C=CC[C@H]2[C@@H](c2ccc(F)cc2)N3)c1	.	-3	.	3%	5%	.
CC(C)CN(C(=O)CN1CCN(c2ccc(O)cc2)CC1)c1c(N)n(CC(C)C)c(=O)[nH]c1=O	1%	2	19	3%	1%	-32*
Cc1ccc(NC2CC(=O)N(c3ccc(C)cc3)C2=O)cc1 (centres undefined)	-1%	10	1	25µM*	-3%	4
COc1ccc(Oc2c(OC)cc([N+](=O)[O-])c3ncccc23)cc1	.	7	0	-14%	6%[57.1 µM]	.
COc1ccc(-n2c(N)c(C#N)c3ccc([N+](=O)[O-])cc3c2=O)cc1	-3%	-1	0	-11%	-3%	-42*
CC(C)CCNC(=O)c1cc(-c2ccco2)nc2ccccc12	-2%	8	-2	-24%	138%	-1

Screening data deposited in PubChem BioAssay by National Center for Advancing Translational Sciences (NCATS).
